# This is a sample that favours compounds with a hit; in the whole collection about 5.9% have one here.
# ATXN2 expr inh: Primary qHTS for Inhibitors of ATXN expression; HEK-293 ATXN2-luciferase reporter, luminescence, 24 h; Potency, µM (doses to about 57 µM), without a hit: top-dose activity change, negative = inhibition, actives largely listed as inhibitors; 360,000 compounds, 0.72% hits; AID 1745845, 2022; further: on the % scale 0 is the no-effect control and ±100 the full control effect; nearly all actives have a fitted effect of over 55% in size
#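 ATXN2-luciferase reporter cells (luciferase flanked by upstream and downstream ATXN2 gene portions) were treated 24 h at 37 °C with compounds at up to 57 uM. SteadyGlo luminescence gave expression; GF-AFC fluorescence gave viability.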
# KB-3-1 tox: qHTS assay for MDR1-selective chemotherapeutics: Primary screen using the parental adenocarcinoma cell KB-3-1. KB-3-1 viability, CellTiter-Glo ATP luminescence, 72 h. Potency, µM (series often up to 46.1 µM), hits mostly cytotoxic. 400,000 compounds, 1.4% hits. AID 1347075, 2019; further: on the % scale 0 is the no-effect control and ±100 the full control effect; nearly all actives have a fitted effect of over 60% in size
#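 Parental KB-3-1 adenocarcinoma cells in phenol-red-free DMEM with 10% FBS were pin-treated with compounds at several concentrations, incubated 72 h at 37 °C, and viability read by CellTiter-Glo luminescence; concentration-effect curves were fitted after normalization.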
# TGFb SMAD3 inh: qHTS for Inhibitors of TGF-b. Potency, µM (doses to about 46.1 µM), for inactives: top-dose activity, negative = inhibition, actives largely listed as inhibitors. AID 588855, 2011. 410,000 compounds, 1.2% hits. HepG2 CAGA-GFP TGF-b/SMAD3 reporter, GFP fluorescence, 18 h; TGF-beta stimulated, 500 pg/mL final; further: on the % scale 0 is the no-effect control and ±100 the full control effect; nearly all actives have a fitted effect of over 65% in size
#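 Inhibition of TGF-beta-driven CAGA-GFP reporter expression in HEPG2 cells is measured by cellular GFP fluorescence after 18 h stimulation with 500 pg/mL recombinant TGF-beta in 1% FBS medium at 37 degrees C.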
# HepG2 viability: qHTS for Inhibitors of TGF-b: Cytotox Counterscreen | 410,000 compounds, 0.76% hits | HepG2 CAGA-GFP viability, ATP luminescence, 18 h | Potency, µM (top dose mostly 46.1 µM), inactives show at the top dose activity change, negative = cytotoxicity, most hits filed as cytotoxic
#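 CellTiter-Glo luminescence gave cytotoxicity after 18 hours at 37 degrees C. The cells were HepG2 CAGA-GFP in 1% FBS DMEM, stimulated with 500 pg/mL TGF-beta after compound addition. %Activity was normalised to no-cell wells (complete cell-killing) and DMSO (no toxicity), and curves were fitted and classified.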
# ATXN viability: Viability Counterscreen for Primary qHTS for Inhibitors of ATXN expression; S2 cells (HEK-293 line with an ATXN2-luciferase reporter) viability, CellTiter-Fluor protease fluorescence, 24 h; Potency, µM (highest dose often 56.7 µM), hits mostly cytotoxic; 400,000 compounds, 0.49% hits; AID 651635, 2014; further: nearly all actives have a fitted effect of over 40% in size
# KB-V1 MDR tox: qHTS assay for MDR1-selective chemotherapeutics: Primary screen using the drug-selected MDR subline cells KB-V1; KB-V1 MDR cells viability, CellTiter-Glo, 72 h; Potency, µM (highest dose often 46.1 µM), actives largely listed as cytotoxic; 400,000 compounds, 3.4% hits; further: on the % scale 0 is the no-effect control and ±100 the full control effect; nearly all actives have a fitted effect of over 60% in size
#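 Luminescent ATP read-out (CellTiter-Glo, 10 min) measures survival of drug-selected KB-V1 MDR cells after 72 h, 37 degrees C compound exposure. Medium: phenol-red-free DMEM, 10% FBS. Values from fitted concentration-response curves.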
# Starred values were filed as active, the others as inactive; i = inactive; ? = inconclusive; . = no result shown. The call rests on the fitted dose curve; in most records, active means well fitted curve in the direction sought with a large enough effect; inconclusive means small, poorly fitted or top-dose-only effect, or another doubt; inactive means no such curve, though single readings can be large; an effect the other way counts as inactive or inconclusive. Potency means the concentration at half of the fitted maximal effect.
SMILES,ATXN2 expr inh,KB-3-1 tox,TGFb SMAD3 inh,HepG2 viability,ATXN viability,KB-V1 MDR tox
C(=N\N1CCN(C2c3ccccc3-c3ccccc32)CC1)/c1cccnc1,-9%,i,-2%,-2%,i,?
Cc1nc2cccnc2n1C1CCN(C(=O)Nc2ccccc2C(F)(F)F)CC1,3%,i,4%,2%,i,i
O=C(NNC(=S)Nc1ccc(Cl)cc1)c1ccccc1OC(F)F,?,18µM*,14µM*,-59%,i,3.3µM*
O=C(CSCC(=O)Nc1ccccc1)N/N=C/c1c(O)ccc2ccccc12,3.2µM*,?,9%,-25%,i,?
Cc1ccccc1C(=O)Nc1ccc(C(=O)OCc2cc(=O)n3c4c(sc3n2)CCCC4)cc1,.,.,11µM*,8.9µM*,.,.
CCOc1ccc(NC(=O)Nc2cc(C)ccc2F)cc1,75%,i,-8%,-55%,i,13µM*
COc1ccc(C2c3c(-c4ccc(F)cc4)n[nH]c3C(=O)N2c2ccccc2)cc1OC (stereo not given),-10%,?,-3%,1%,?,i
CCOc1ccc(C(=O)c2cn(CC(=O)Nc3ccc4c(c3)OCO4)c3ccc(OCC)cc3c2=O)cc1,1%,i,-14%,0%,i,i
COc1c(C)cc(S(=O)(=O)N2CCCC2)c(C)c1C,-3%,i,-2%,-1%,i,23µM*
CCOC(=O)c1c(CSc2ccsc2)n(C)c2cc(Br)c(O)c(CN(C)C)c12,.,i,?,10µM*,i,i
Cc1oc(-c2ccccc2)nc1Cn1cccc1C1=NC(c2ccccc2)CO1 (stereo not given),-29%,16µM*,?,-31%,i,12µM*
COc1cc2c(-c3ccc(O)cc3)nc3c(c(C)nn3-c3ccccc3)c2cc1OC,-33%,?,-26%,-4%,?,3.7µM*
CCNC(=O)N(CC)C[C@H]1N[C@@](Cc2ccccc2)(C(=O)OC)[C@H]2C(=O)N(Cc3ccccc3)C(=O)[C@@H]12,1%,i,33%,1%,i,i
C=CCNC(=S)N/N=C(\C)c1cccc(OC)c1,7%,i,-28%,-16%,i,23µM*
O=C1C(Cl)=C(NS(=O)(=O)c2ccc([N+](=O)[O-])cc2)C(=O)c2ccccc21,18µM*,?,?,-191%,40µM*,?
CC(=O)c1c(-c2ccccc2)[nH]c2ccccc12,-34%,?,-1%,-21%,?,7.3µM*
CN(C)/C(CN1CCOCC1)=C1\N=C(c2ccccc2)OC1=O,6%,i,4%,-9%,?,16µM*
CCOc1ccccc1C(=O)N[C@H](C(=O)OCc1cc(=O)oc2cc(C)ccc12)C(C)C,-22%,i,?,0%,i,3.3µM*
COC(=O)C1=C(C)NC(C)=C(C(=O)OCCN(C)Cc2ccccc2)C1c1cccc([N+](=O)[O-])c1 (stereo not given),?,i,-25%,-52%,22µM*,18µM*
CCN1CCN(c2ccc(NC(=O)c3ccccc3F)cc2Cl)CC1,43%,?,14%,-4%,i,i
FC(F)(F)c1cccc(N2CCN(C(=S)NC3CCCC3)CC2)c1,?,?,?,-29%,i,?
CCN(CC)S(=O)(=O)c1ccc(N/N=C(\C)c2ccc(OC)cc2O)nc1,.,?,8.9µM*,-63%,i,?
C(=C\c1ccccc1)/CN1CCN(C(c2cccc3ccccc23)c2nnnn2Cc2ccccc2)CC1 (stereo not given),-15%,i,?,-2%,i,?
Cn1c(N2CCN(C(=O)Nc3ccc(F)cc3)CC2)nc2ccccc21,-4%,i,4%,-3%,i,18µM*
Cc1ccc(NC(=O)C2CCN(S(=O)(=O)c3ccc4c(c3)NC(=O)C(C)S4)CC2)cc1C (stereo not given),?,?,?,-26%,i,i
CCOc1ccc(N(C)S(=O)(=O)c2cc(-c3cc(C)no3)ccc2C(C)C)cc1,-11%,?,?,-11%,i,i

# Assay outcomes as filed in PubChem BioAssay.
